According to PubChem BioAssay AID602360 (National Center for Advancing Translational Sciences (NCATS), 2012):
Inconclusive results are not listed. Active and inactive are the calls of the source. Calls follow the shape of the dose curve; as a rule, active = well fitted curve in the direction sought with a large enough effect; inconclusive = small, poorly fitted or top-dose-only effect, or another doubt; inactive = no such curve, though single readings can be large or run the other way.

Biological target: Holo-[acyl-carrier-protein] synthase (Bacillus subtilis (strain 168)) (UniProt P96618)
Assay: qHTS Assay for Inhibitors of Bacillus subtilis AcpS phosphopantetheinyl transferase (PPTase): SAR
Details: purified B. subtilis AcpS enzyme; Potency: PPTase activity; series mostly up to 57.1 µM
Source text: The covalent attachment of a phosphopantetheinyl (4'-PP) arm to a variety of synthases and other proteins is a key posttranslational protein modification. The 4'-PP is installed on the proteins post-translationally from coenzyme A (CoA) on a conserved serine residue by action of phosphopantetheinyl transferase (PPTase) enzymes. Phosphopantetheinylation is essential for synthase activity, and removal of the PPTase gene precludes natural product synthesis in microorganisms, or in the case of fatty acid biosynthesis, renders the organism unviable. PPTase enzymes belong to a distinct structural superfamily. Within bacteria, these enzymes are grouped into two classes based upon primary structure, the AcpS-Type and Sfp-Type PPTases.
Sfp-type PPTases, corresponding to an activator of surfactin production in Bacillus subtilis, are responsible for modifying type I polyketide and nonribosomal peptide synthases of prokaryotes. Sfp-type PPTases are responsible for the activation of a variety of pathogen-associated virulence factors. Among these compounds are toxins such as mycolactone from Mycobacterium ulcerans, siderophores such as vibriobactin from Vibrio cholerae or mycobactin from Mycobacterium tuberculosis, as well as the mycolic acids which form the waxy cell wall of Mycobacteria. The biosyntheses of these natural products are considered attractive targets for drug design.
In search of small molecule Sfp-PPTase inhibitors, a fluorescence quenching assay was developed for detection of Bacillus subtilis Sfp-PPTase enzymatic activity in a miniaturized high-throughput format. The consensus ybbr acceptor peptide […] was N-terminally labeled with Black Hole Quencher-2 (BHQ-2) and used in combination with rhodamine-labeled coenzyme A as a co-substrate.
This project seeks to identify Sfp-PPTase inhibitors. This assay sought to determine the activity of these compounds with holo-acyl carrier protein synthase (AcpS) from E. coli, the canonical representative of the AcpS-PPTase subgrouping (vide supra). The evaluation utilized the qHTS assay format, with the only change being direct substitution of the enzyme.
NIH Chemical Genomics Center [NCGC]
NIH Molecular Libraries Probe Centers Network [MLPCN]
Assay Submitter (PI): Michale Burkart, University of California, San Diego
The assay was performed in a buffer consisting of 50mM HEPES-Na pH 7.6, 10mM MgCl2, 0.01% Nonidet P-40, and 0.01% BSA. Reagents (3 uL) were dispensed into a 1536-well black solid bottom plate (100 nM AcpS PPTase incolumns 1, 2, 5 through 48; buffer sans enzyme in columns 3 &4). DMSO solution of test articles (23 nL) were transferred via Kalypsys pintool equipped with 1,536-pin array. Following a room temperature incubation (15 min), enzyme reactions were initiated by the addition of substrate (1 uL , final concentration in the plte for rhodamine-CoA and BHQ-2-YbbR 5 uM and 12.5 uM, respectively). The plate was then centrifuged (15 s, 1000 rpm), and the fluorescence intensity recorded on a ViewLux High-throughput CCD imager (Perkin-Elmer, 525 nm excitation and 598 nm emission). The plate was then incubated at room temperature (30 min), after which a second read on the ViewLux was recorded. The fluorescence intensity difference over the 30-minute period was used to calculate the respective reaction rate for each well.

Potency, inactive:
Cc1ccnc(NC(=S)N2CCCc3ccc(C(F)(F)F)cc32)c1
FC(F)(F)c1cc(N2CCN(C(=S)Nc3cc(Cl)ccn3)CC2)cc(C(F)(F)F)c1
CC(Cc1ccccc1)C(=O)Nc1ccc(Cl)cc1C(=O)O (configuration not stated)
Cc1ccnc(NC(=S)Nc2cccc(C(F)(F)F)c2)c1
CSC(Cc1ccc(Cl)cc1)C(=O)Nc1ccc(Cl)cc1C(=O)O (configuration not stated)
Cc1nc(CN(C)c2ncnc3ccc(-c4ccc5[nH]ncc5c4)cc23)cs1
Cc1ccnc(N=C(N)N2CCN(c3cccc(C(F)(F)F)c3)CC2)c1
Cc1ccnc(NC(=S)N[C@@H]2CCN(c3cccc(C(F)(F)F)c3)C2)c1
COc1cccc(NC(=S)N2CCN(c3cc(Cl)cc(Cl)c3)CC2)n1
Cc1cc(C)nc(NC(=S)N2CCN(c3ncccc3C#N)CC2)c1

Potency, active:
Cc1ccnc(NC(=S)N2CCN(c3cc(C(F)(F)F)cc(C(F)(F)F)c3)CC2)c1 4.57 µM
Cc1cc(C)nc(NC(=S)N2CCN(c3ccc([N+](=O)[O-])cc3Cl)CC2)c1 6.46 µM
